{"source": "PubChem BioAssay", "note": "Activity calls are given as the source filed them. Cut-off read from the data, not from the text of the source: active = fold change permeability below about 0.7 or above about 1.3; inactive = in between."}
{"assay": "compounds altering in vitro BBB leakiness – cell-based, FITC-avidin fluorescence, HTS, primary screen (AID 1963498); note: test concentration not given here", "conditions": "brain endothelial barrier, actives lie on both sides"}
{"smiles": "Cc1cccc(Nc2ccccc2C(=O)O)c1", "fold change permeability": "0.9 (inactive)"}
{"smiles": "CCC1(C)CC(=O)NC1=O", "note": "(stereo unspecified)", "fold change permeability": "0.7 (active)"}
{"smiles": "CN1C[C@H](C(=O)N[C@]2(C)O[C@@]3(O)[C@@H]4CCCN4C(=O)[C@H](Cc4ccccc4)N3C2=O)C[C@@H]2c3cccc4[nH]cc(c34)C[C@H]21", "fold change permeability": "1.4 (active)"}
{"smiles": "COc1ccc(Cc2nn3c([C@@H](CCCc4ccccc4)[C@@H](C)O)nc(C)c3c(=O)[nH]2)cc1OC", "fold change permeability": "1.1 (inactive)"}
{"smiles": "CC(C)N1CCN(S(=O)(=O)c2ccc(NC(=O)c3ccc(C(F)(F)F)cc3[N+](=O)[O-])cc2)CC1", "fold change permeability": "1.4 (active)"}
{"smiles": "CC(C)(Oc1ccc(CCNC(=O)c2ccc(Cl)cc2)cc1)C(=O)O", "fold change permeability": "0.9 (inactive)"}
